Compound activity from PubChem.
RN4220 kill – growth inhibition of S. aureus RN4220, primary screen, OD600 | 16 h | inhibition, % (test concentration not listed) | actives 0.33% (n = 330,000) | AID 1259311, 2017; in the data active means inhibition above about 85%;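 further: plate controls were untreated cells for no effect and reference antibiotic for full effect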
Mtb hypoxia rep – PubChem AID 1159583; M. tuberculosis hypoxia-regulated fluorescent reporter, fluorescence; fluorescence inhibition, % (test concentration not listed); actives 0.1% (n = 300,000); in the data active means fluorescence inhibition mostly above about 23%, no sharp cut-off; inactive means mostly below about 17%
ugtP null kill – growth inhibition of ugtP-null S. aureus, primary screen, RN4220 ugtP deletion, OD600; 16 h; growth inhibition, % (concentration not given with the values); actives 0.54% (n = 330,000); AID 1259309, 2017; in the data active means growth inhibition above about 68%;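 further: plate controls were untreated wells for no effect and antibiotic for full effect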
SSB-PriA inh – inhibitors of Klebsiella pneumoniae PriA binding to SSB C-terminal tail, primary screen, biochemical, AlphaScreen. inhibition, % at 33 µM. AID 1272365, 2023. actives 0.6% (n = 430,000). AlphaScreen SSBct-PriA binding, biotinylated peptide. PriA–SSB C-terminal tail interaction (Klebsiella pneumoniae); in the data active means inhibition mostly above about 37%, no sharp cut-off; inactive means mostly below about 20%;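 further: plate controls were negative control peptide for no effect and reference peptide for full effect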
* hit, by the source's call; ! = a repeat was not active. Sampled rows, rich in hits. Any-hit rate of the full collection: about 1.1%.

Screening CC(C)(C)C(=O)c1sc(Nc2ccccc2)nc1N returned RN4220 kill 8, Mtb hypoxia rep -3, ugtP null kill 2 and SSB-PriA inh 40*.
O=C1c2ccccc2C(=O)c2c1oc(C(F)(F)F)c2C(=O)c1ccccc1 was read as RN4220 kill 94*, ugtP null kill 79* and SSB-PriA inh -1.
Clc1nc2ccccc2nc1-c1ccccc1 was read as RN4220 kill 9, Mtb hypoxia rep 14, ugtP null kill -1 and SSB-PriA inh -17.
For CCC(C)N1CCC2(CC1)N=c1c3c(O)c4c(O)c(C)c5c(c4c1=N2)C(=O)[C@@](C)(OC=C[C@H](OC)[C@@H](C)[C@@H](OC(C)=O)[C@H](C)[C@H](O)[C@H](C)[C@@H](O)[C@@H](C)C=CC=C(C)C(=O)N3)O5 (some centres not stated) the results were SSB-PriA inh 28.
For COC(=O)c1cc2c(ccn2-c2ccc(F)cc2)n1CC(C)C the results were RN4220 kill 9, Mtb hypoxia rep 21, ugtP null kill 74 and SSB-PriA inh -12.
`COc1cccc(NC(=O)Cn2nc(S(=O)(=O)c3ccc(Cl)cc3)ccc2=O)c1` gave SSB-PriA inh 15.
Screening O=C(CSc1ncnc2nc[nH]c12)c1ccc(F)cc1 returned SSB-PriA inh -7.
Screening O=C(Oc1c(CN2CCOCC2)cc(Cl)c2cccnc12)c1cccc([N+](=O)[O-])c1 returned SSB-PriA inh 105*.
`CCN(CC)CCCNc1nc2ccccc2c2nc(-c3ccncc3)nn12` gave RN4220 kill 1, Mtb hypoxia rep 50*, ugtP null kill -7 and SSB-PriA inh -21.
FC(F)(F)c1cccc(NC(=S)NC(c2ccccc2)c2ccccc2)c1 was read as RN4220 kill -6, Mtb hypoxia rep 7, ugtP null kill -30 and SSB-PriA inh -23.
For CCc1ccc(/C=C(/C#N)C(N)=S)cc1 the results were RN4220 kill 9, Mtb hypoxia rep 5, ugtP null kill 5 and SSB-PriA inh 38*!.
For O=C(CCCOc1ccc(Cl)cc1Cl)Nc1ccccc1C(=O)O the results were RN4220 kill 25, Mtb hypoxia rep 34*, ugtP null kill 23 and SSB-PriA inh 3.
C=CC(=O)Nc1cccc(N(C)c2ccnc(Nc3ccc(N4CCN(C)CC4)cc3)n2)c1 was read as SSB-PriA inh 57*.
For Cc1ccc(C)c(C(O)=C2C(=O)C(=O)N(CCN3CCOCC3)C2c2ccco2)c1 (configuration not stated) the results were SSB-PriA inh 6.
Screening CCCCCCCn1c2c(c(=N)c3c1CCC3)CCCC2 returned RN4220 kill 11, ugtP null kill 99* and SSB-PriA inh -3.
For CC(C)c1ccc(OCC(=O)N2CCN(c3nccn3C)CC2)cc1 the results were SSB-PriA inh 2.
For Cn1ncc(C#N)c1N=CN(Cc1ccccc1)Cc1ccccc1 the results were RN4220 kill 101*, ugtP null kill 100* and SSB-PriA inh -21.
Screening CN(C)C=Nc1c(C#N)cnn1C returned RN4220 kill 7, Mtb hypoxia rep 7, ugtP null kill 4 and SSB-PriA inh -9.
COC(=O)Cc1cc(=O)n(-c2nc3ccccc3[nH]2)[nH]1 was read as RN4220 kill 15, Mtb hypoxia rep -3, ugtP null kill -14 and SSB-PriA inh 75*.
Screening COc1ccc(-c2nc(C#N)c(N3CCc4ccccc4C3)o2)cc1OC returned RN4220 kill -2, Mtb hypoxia rep -4, ugtP null kill -25 and SSB-PriA inh 30.
For O=C(Oc1ccc2nc(N3CCOCC3)sc2c1)c1ccc2ncsc2c1 the results were SSB-PriA inh -5.
For Cc1cc(=O)n2c(n1)SCC2CC(=O)N1CCN(c2ncccn2)CC1 (configuration not stated) the results were SSB-PriA inh 6.
`COc1ccc(S(=O)(=O)NCCn2ccnc2-c2ncccn2)c(C)c1` gave SSB-PriA inh 81*.
COc1ccc(NC(=O)CSc2ccc(-c3ccccn3)nn2)cc1 was read as SSB-PriA inh 42.
CCOc1cc(C=NO)cc(Cl)c1OC was read as RN4220 kill 4, ugtP null kill 0 and SSB-PriA inh -12.
COc1ccc(C(CCN2CCN(c3ccccc3)CC2)c2c(OC)cc(OC)c3c(-c4ccccc4)cc(=O)oc23)cc1 (configuration not stated) was read as RN4220 kill 16, Mtb hypoxia rep -7, ugtP null kill 4 and SSB-PriA inh -1.
CCS(=O)(=O)N1CCc2ccc(NC(=O)COc3ccc(Cl)cc3)cc2C1 was read as SSB-PriA inh -3.
For Cc1nnc(SCC2=C(C(=O)O)N3C(=O)C(NC(=O)Cn4nc(C(F)F)cc4C)C3SC2)s1 (configuration not stated) the results were RN4220 kill 100*, ugtP null kill 101* and SSB-PriA inh -4.
Screening COc1cc(C#Cc2c(-c3cncn3C)n(C)c3ccc(-c4ccc(OC)c(OC)c4)cc23)cc(OC)c1 returned RN4220 kill 8, Mtb hypoxia rep -5, ugtP null kill 29 and SSB-PriA inh 13.
`CC(C)(O)C(O)COc1c2ccoc2cc2oc(=O)ccc12` (configuration not stated) gave RN4220 kill 4, Mtb hypoxia rep 7, ugtP null kill 4 and SSB-PriA inh 40*.
CCCCCCCCCCCCc1ccc(O)c2ncccc12 was read as SSB-PriA inh 33.
For O=C(c1c(F)cccc1F)N1Cc2cnc(N3CCOCC3)nc2C1 the results were SSB-PriA inh -8.
`COc1cc(CSC)nc(-c2ccccc2)n1` gave RN4220 kill 3, Mtb hypoxia rep 7, ugtP null kill 5 and SSB-PriA inh -5.
Screening Cc1cc(C)c(S(=O)(=O)N2CCCC[C@@H]2CCNC(=O)C(=O)NCc2ccccc2F)c(C)c1 returned SSB-PriA inh -5.
For Cn1ccnc1SCc1ccc(O)c2ncccc12 the results were SSB-PriA inh 128*.
For COc1cc(NC(=O)NCC(c2ccc3c(c2)CCCN3C)N2CCCC2)cc(OC)c1 (configuration not stated) the results were SSB-PriA inh 40*.
`Nc1cc(Cl)ccc1Oc1ccc2ccccc2c1` gave RN4220 kill -4, Mtb hypoxia rep 2, ugtP null kill 95* and SSB-PriA inh -26.
Screening COc1ccc(S(=O)(=O)N2CCN(C(=O)C3CC(=O)N(c4ccccc4F)C3)CC2)cc1OC (configuration not stated) returned RN4220 kill 3, Mtb hypoxia rep 31*, ugtP null kill 2 and SSB-PriA inh 1.
O=C(Nc1ccc2c(c1)N(C(=O)c1cccs1)CC2)c1ccccc1C(F)(F)F was read as SSB-PriA inh -2.
For COc1ccc(OC)c(Nc2nc(-c3sc(C)nc3C)cs2)c1 the results were RN4220 kill 1, Mtb hypoxia rep 2, ugtP null kill -7 and SSB-PriA inh 47*.
`O=C(Cc1cccc2ccccc12)NCC1(c2cccs2)CCOCC1` gave SSB-PriA inh -1.
`Cc1ccc(NC(=O)Nc2ccc(-c3ccc(=O)n(C)n3)cc2)cc1` gave SSB-PriA inh -20.
`Cc1nnc(SCC2=C(C(=O)O)N3C(=O)C(NC(=O)c4cc(F)c(F)cc4Cl)C3SC2)s1` (configuration not stated) gave RN4220 kill 100*, Mtb hypoxia rep 11, ugtP null kill 100* and SSB-PriA inh -10.
`CCC(C(=O)C(C)C(O)C(C)CCc1ccc(C)c(O)c1C(=O)O)C1O[C@](CC)(C2CC[C@](O)(CC)C(C)O2)CC1C` (some centres not stated) gave RN4220 kill 99*, Mtb hypoxia rep 17 and ugtP null kill 90*.
